Results as given in PubChem BioAssay.
Activity calls are given as the source filed them. No stated cut-off is given here; in the data, active means fold change permeability below about 0.7 or above about 1.3; inactive means in between.

Experiment: modulators of brain endothelial barrier permeability, primary screen, cell-based, FITC-avidin fluorescence, HTS (AID 1963498); further: test concentration not given here
Conditions: actives lie on both sides

Row | SMILES | fold change permeability
1 | Cc1cccc(/C=C/c2ccccc2)n1 | 1.2 (inactive)
2 | Nc1c(S(=O)(=O)O)cc(Nc2ccc(Nc3nc(Cl)nc(Nc4cccc(S(=O)(=O)O)c4)n3)c(S(=O)(=O)O)c2)c2c1C(=O)c1ccccc1C2=O | 0.7 (active)
3 | O=C(OC12CC3CC(CC(C3)C1)C2)c1ccc(NCc2cc(O)ccc2O)cc1 | 1 (inactive)
4 | COc1ccccc1N1CCN(CCN(C(=O)C2CCCCC2)c2ccccn2)CC1 | 2 (active)
5 | COc1ccc(-c2ccc(N)[n+](CCCC(=O)O)n2)cc1 | 0.8 (inactive)
6 | CCOC(=O)[C@@H](N)Cc1ccc(O)c(O)c1 | 0.9 (inactive)
7 | CNCCC=C1c2ccccc2CCc2ccccc21 | 1 (inactive)
8 | CCCCCCN(CCCCCC)C(=O)Cc1c(-c2ccc(F)cc2)[nH]c2ccccc12 | 1.4 (active)
9 | NC(N)=NC(N)=Nc1cccc(Cl)c1 | 1.2 (inactive)
10 | O=C(O)/C=C/c1ccc(O)c(O)c1 | 0.8 (inactive)
11 | CS(=O)(=O)Nc1ccc([N+](=O)[O-])cc1Oc1ccccc1 | 0.8 (inactive)
12 | COc1cc2c(CCNC(C)=O)c[nH]c2cc1O | 1.1 (inactive)
13 | CN[C@H](CC(C)C)C(=O)N[C@H]1C(=O)N[C@@H](CC(N)=O)C(=O)N[C@H]2C(=O)N[C@H]3C(=O)N[C@H](C(=O)N[C@H](C(=O)O)c4cc(O)cc(O)c4-c4cc3ccc4O)[C@H](O)c3ccc(c(Cl)c3)Oc3cc2cc(c3O[C@@H]2O[C@H](CO)[C@@H](O)[C@H](O)[C@H]2O[C@H]2C[C@](C)(N)[C@H](O)[C@H](C)O2)Oc2ccc(cc2Cl)[C@H]1O | 1.6 (active)
14 | c1ccc(CN2CCC3(CCCc4ccccc43)CC2)cc1 | 1.6 (active)
15 | CCCC(C)NC(=O)c1ccc(Cl)c(Cl)c1 (stereo not given) | 1.2 (inactive)
16 | CN(C)CC(O)Cn1c2ccc(Br)cc2c2cc(Br)ccc21 (stereo not given) | 1.5 (active)
17 | CC(C)=CCC/C(C)=C/CC/C(C)=C/CSc1ccccc1C(=O)O | 1.4 (active)
18 | C[C@@]12C(=O)OC(=O)[C@]1(C)[C@H]1CC[C@@H]2O1 | 1.1 (inactive)
19 | CCCC(C(=O)OCCN(CC)CC)(c1ccccc1)c1ccccc1 | 1.2 (inactive)
20 | CN1[C@@H](CC(=O)c2ccccc2)CCC[C@H]1C[C@H](O)c1ccccc1 | 1.3 (active)

Row | SMILES | fold change permeability
21 | O=C1c2ccccc2-c2n[nH]c3cccc1c23 | 1.5 (active)
22 | C=C[C@@]1(C)CC(=O)[C@]2(O)[C@@]3(C)[C@@H](O)CCC(C)(C)[C@@H]3[C@H](O)[C@H](OC(C)=O)[C@@]2(C)O1 | 0.8 (inactive)
23 | NC[C@@H]1O[C@H](C23CC4CC(CC(C4)C2)C3)Cc2c1ccc(O)c2O | 1.1 (inactive)
24 | OC[C@H]1NC[C@H](O)[C@@H](O)[C@@H]1O | 1.1 (inactive)
25 | NC1(C(=O)O)CCCCC1 | 1 (inactive)
26 | O=C(c1ccccc1)c1ccc2n1CCC2C(=O)O (stereo not given) | 2 (active)
27 | CCN(C)C(=O)C1(CCOc2ccccc2)CCN(Cc2ccc(O)c(Cl)c2)CC1 | 1 (inactive)
28 | CCCCNc1cc(C(=O)O)cc(S(N)(=O)=O)c1Oc1ccccc1 | 1 (inactive)
29 | Cn1c(=O)[nH]c2ncn(C)c2c1=O | 1.1 (inactive)
30 | Nc1ncnc2c1ncn2[C@@H]1O[C@H](CO)[C@@H](O)[C@H]1O | 1 (inactive)
31 | CSc1ccc2c(c1)N(CCC1CCCCN1C)c1ccccc1S2 (stereo not given) | 1.4 (active)
32 | NC[C@@H]1O[C@H](c2ccccc2)Cc2c1ccc(O)c2O | 1.3 (active)
33 | Cc1cc(C)nc(SCC(=O)Nc2ncc(Cc3cccc4ccccc34)s2)n1 | 1.4 (active)
34 | Nc1nc(OCc2ccccc2)c2[nH]cnc2n1 | 1 (inactive)
35 | CC1(C)CCC2=C(O1)c1ccccc1C(=O)C2=O | 1.8 (active)
36 | C[C@]12CC[C@@H]3c4ccc(O)cc4C[C@@H](CCCCCCCCCS(=O)CCCC(F)(F)C(F)(F)F)[C@H]3[C@@H]1CC[C@@H]2O (stereo not given in full) | 1 (inactive)
37 | C=C(C)C1CC=C(C(=O)O)CC1 (stereo not given) | 0.9 (inactive)
38 | NCCCCC(=O)O | 1.1 (inactive)
39 | N[C@@H](CC(=O)O)C(=O)O | 1 (inactive)
40 | O=c1[nH]c2cc(Cl)ccc2c(O)c1-c1cccc(Oc2ccccc2)c1 | 1.4 (active)
